Experimental data taken from PubChem BioAssay AID493014 (National Center for Advancing Translational Sciences (NCATS), 2011).
Screen size: about 340,000 compounds; about 170 (0.05%) were called active. Not shown: some 26% with an inconclusive outcome. Calls follow the shape of the dose curve; as a rule, active = well fitted inhibition curve with a large enough effect in the signal ratio, with a control signal flat (not every such curve was filed as active); inconclusive = small, poorly fitted or top-dose-only effect, or effect the other way, or a change in a side signal; inactive = flat fitted curve, though single readings scatter; the % refers to the signal ratio. Only a selection was taken, and actives are over-represented in it overall.

Assay: qHTS Assay to Find Inhibitors of Chronic Active B-Cell Receptor Signaling
Conditions: ABC-DLBCL IkBa-CBG/CBR reporter, luminescence ratio, 4 h; series mostly up to 46.1 µM
From the text: NIH Molecular Libraries Probe Production Network [MLPCN] NIH Chemical Genomics Center [NCGC] MLPCN Grant: 1 R03 DA031086-01A1 PI Name: Dr. R. Eric Davis NCGC Assay Overview: Diffuse large B-cell lymphoma (DLBCL) is the most common category of non-Hodgkin lymphoma, with ~20,000 new cases per year in the United States. DLBCL should be regarded as a collection of different neoplasms. Microarray gene expression analysis has defined two principal types of DLBCL, named for their similarity to normal B cell stages or activation states: a germinal center B-cell (GCB) type, and an activated B-cell (ABC) type. In ABC-DLBCL, a constitutive high-level activity of the NF-kappaB family of transcription factors has been observed (1) and NF-kappaB target genes are more highly expressed in ABC primary tumors than in GCB tumors. Functional studies have shown a constitutive high-level activity of the IkappaB (inhibitor of kappa-B) kinase (IKK) complex. […] Further analysis of DLBCL primary tumors for NF-kappaB target gene expression imply that although CARD11 is required for constitutive IKK activity in all ABC-DLBCL lines, mutations in CARD11 may be the root cause of IKK activation only in lines or tumors with such mutations. In other words, CARD11 mutations may explain NF-kappaB activation in only 10% of ABC-DLBCL cases. […] This process has been termed 'chronic active BCR signaling' (CABS). The goal of this screen is to find small-molecule inhibitors of the CABS pathway found in ABC-DLBCL lines using a cell-based assay that measures IkappaBalpa stability, which has already been extensively validated in the OCI-Ly3 line (PubChem AID:445; REF: 4). […] The assay uses green (CBG68) and red (CBR) emitting beetle luciferases [Chroma-GloTM developed by Promega Corp.] where the green luciferase is fused to IkappaBalpha and the red luciferase is present in its native state. Both luciferase genes are stably present in the TMD8 human ABC DLBCL cell line, but their expression is under the control of tetracycline-inducible promoters. Following the addition of doxycycline to induce expression of the luciferases, the green luminescence in control cultures rises only slowly because the CBG fusion partner IkappaBalpha is targeted by IKK activity for rapid degradation. In contrast, green luminescence rises rapidly in the presence of proteasome inhibitors or IKK inhibitors. The rise in red luminescence of CBR is not affected by proteasome or IKK inhibitors, and serves as normalization for cell number and nonspecific effects. Compounds were screened as a concentration-titration series that ranged from 46 uM to 3 nM.
NCGC Assay Protocol Summary: Cells were seeded in 1536-well plates at 5000 cells/4uL in IMDM medium containing 0.5% FBS, w/o phenol red, 1% penicillin/streptomycin. Then, 23 nL of compounds or DMSO were delivered to each well using a pin tool. One uL 20ng/ml doxycycline was then dispensed into white solid 1536-well plates and the plates were incubated at 37C/5% C02 in a cell incubator for 4 hrs. Then 4 uL luminescent substrate mix (in-house prepared: 150 mM Tris-Cl, pH 7.6, 3 mM MgCl2, 1% Triton X-100, 5 mM DTT, 0.2 mM CoA, 0.15 mM ATP, 5 mM D-luciferin, final concentrations) was added to each well. The plate was incubated at r.t. for 10-15 min. The plates were measured on a ViewLux plate reader for green luminescence (540/20 nm filter) and red luminescence (618/8 nm filter). The green and red luminescent signals were corrected for red and green luminescence filter overlap using previously determined filter calibration constants (determined using the procedure outlined in the Promega Technical Manual; REF 4). The %Activity was determined from the ratio of corrected green/red luminescent values. MG132 were used as control. […] Red luminescent %Activity was normalized to the difference between red luminesence in basal cells (0%Activity) and zero luminescence (-100% Activity). […]
Potency is read from the fitted curve at half-maximal effect.

Potency, active:
CCOC(=O)N1CCN(C(=O)c2ccccc2N(Cc2ccccc2)S(=O)(=O)c2ccc(OC)cc2)CC1 15.8 µM
COc1cccc(-c2sc3ccc(OC)cc3c2-c2ccc(OCCN3CCCCC3)cc2)c1 18.4 µM

Potency, inactive:
Oc1ccccc1CN1CCN(C(c2ccccc2)c2ccccc2)CC1
O=C1COc2ccc(C(=O)CSc3ccc(Br)cc3)cc2N1
O=C(Nc1cc(S(=O)(=O)Nc2ccc(Cl)cc2)ccc1O)c1ccc(F)cc1F
CCCN(CC(=O)NC(=O)NC1CCCCC1)CC(=O)Nc1cc(Cl)ccc1Cl
COc1ccc(S(=O)(=O)N2CCCCCC2)cc1C(=O)N(C)Cc1cccc(OC)c1OC
COc1cc(C(c2c(NC(=O)c3ccco3)sc(C)c2C)N2CCOCC2)cc(OC)c1OC (configuration not stated)
Cc1ccc(NC(=O)c2cccc(S(=O)(=O)N3CCCc4ccccc43)c2)nc1
O=C1Nc2ccccc2/C1=C/c1ccnc2ccccc12
COc1ccc(-c2sc3ccccc3c2-c2ccc(OCCN3CCOCC3)cc2)cc1
COC(=O)[C@]1(CC(C)C)N[C@H](c2ccc(SC3CCCCC3)cc2)[C@@H]2C(=O)N(C)C(=O)[C@@H]21
O=C1C=CN2CCCC2CC1 (configuration not stated)
Cc1ccc(S(=O)(=O)N2CCN(C(=O)Cn3c(=O)cnc4ccccc43)CC2)c(C)c1
Cc1ccc(NC(=O)c2ccc(Cl)nc2)cc1S(=O)(=O)N1CCOCC1
Cc1onc(-c2c(F)cccc2Cl)c1C(=O)OCC(=O)N1C(C)CCCC1C (configuration not stated)
COc1ccc(CNC(=O)C[C@H]2C[C@H](C(=O)N3CCOCC3)[C@@]3(C)c4[nH]c5cc(CCC(=O)N(C)C)ccc5c4CCN3C2=O)cc1OC
O=C(c1ccc(S(=O)(=O)NCc2ccco2)cc1)N1CCN(c2ccccc2)CC1
COc1cc(Cl)ccc1OCc1cc(C(=O)N(C)CCc2c(C)n[nH]c2C)no1
Nc1ccc(Nc2cc(O)c3ncccc3c2)cc1
CC(C)(C)OC(=O)C[C@@H]1C/C=C\C[C@@H](CC(=O)NCCO)C(=O)N[C@H](Cc2c[nH]c3ccccc23)COC1=O
COC(=O)c1cc(C(=O)NC(C)C2CC3CCC2C3)cc([N+](=O)[O-])c1 (configuration not stated)
COC(=O)[C@]1(Cc2ccccc2)N[C@H](CN(C)S(=O)(=O)c2ccc(OC(F)(F)F)cc2)[C@@H]2C(=O)N(C)C(=O)[C@@H]21
COc1cc(C(=O)NCc2ccncc2)cc(Br)c1OCc1ccccc1
Cn1c2cc(B(O)O)sc2c2cnn(Cc3ccccc3F)c(=O)c21
CC(C)n1ncc2c(C(=O)Nc3ccc(CC#N)cc3)cc(C3CC3)nc21
COC(=O)c1ccc(/C=C/c2c(-c3ccc(OC)cc3)sc3ccccc23)cc1
COc1ccc(-c2c(C#Cc3ccsc3)c3cc(-c4ccc(CN5CCOCC5)cc4)ccc3n2C)cc1
Cc1ccc(NC(=O)CCC(=O)N2CCC(c3ccccc3)=N2)cc1S(=O)(=O)N1CCCCC1
CC(C)(C)OC(=O)C[C@@H]1C/C=C\C[C@@H](CC(=O)N[C@H](CO)Cc2ccccc2)C(=O)NCCOC1=O
COc1ccc(CN2C(CC(=O)Nc3cccnc3)c3ccc(C(F)(F)F)cc3S2(=O)=O)cc1 (configuration not stated)
CCN(CC(=O)Nc1ccc(OC)cc1)C(=O)CSCc1ccc(C)cc1
COc1cc(OC)cc(-c2c(-c3ccc(F)cc3)c3cc(-c4ccc5cc[nH]c5c4)ccc3n2C)c1
CCCCCCSc1ccc([C@@H]2[C@@H]3C(=O)N(CC)C(=O)[C@@H]3[C@]3(C(=O)OC)CCCCN23)cc1OC
COc1ccc(N2CCN(C(=O)COC(=O)c3cccc(S(=O)(=O)Nc4ccccc4OC)c3)CC2)cc1
COc1ccc(N2CCN(C(CNS(=O)(=O)c3ccc(C)cc3)c3ccccc3)CC2)cc1 (configuration not stated)
CN(CC(=O)Nc1ccc(Cl)c(C(F)(F)F)c1)C(=O)CCC(=O)c1ccccc1
Cn1c(CC(=O)NNC(=O)c2ccccc2F)nc2ccccc21
CCOC(=O)C1CCN(C(=O)CN2C(=O)NC(C)(c3ccc4cc(OC)ccc4c3)C2=O)CC1 (configuration not stated)
CCC(CC)COC(=O)C1=C(C)NC(=O)NC1c1ccc([N+](=O)[O-])cc1 (configuration not stated)
CCN(CC)c1ccc(S(=O)(=O)N2CCCCC2)cc1NC(=O)C1=COCCO1
CCN(c1ccccc1)S(=O)(=O)c1cccc(C(=O)NCc2ccccc2CN2CCOCC2)c1
Fc1ccccc1-c1cc2cc3c(cc2cn1)OCO3
Cc1ccc(-n2ncc(C(=O)NC3CC3)c2C2CCN(C(=O)OC(C)(C)C)CC2)c(C)c1
O=C(O[C@@H]1[C@H](Cc2ccccc2)NS(=O)(=O)[C@H]2C[C@@H]3C=C[C@]12O3)c1ccccc1Br
Cc1cccc(N(Cc2ccccc2)C(=O)c2cc(S(=O)(=O)N3CCOCC3)ccc2F)c1
CSCCC1NC(=O)N(CC(=O)Nc2cccc(S(=O)(=O)N3CCCCCC3)c2)C1=O (configuration not stated)
CCN1C(=O)[C@@H]2[C@@H](c3ccc(-c4cccc(Cl)c4)cc3)N3CCC[C@@]3(C(=O)OC)[C@@H]2C1=O
C#CCOCCOCCOCCNc1nc(N2CCN(C(=O)[C@H](CO)n3cc([C@@H](N)C(C)C)nn3)CC2)nc(N2CCN(C(=O)[C@H](CCC(=O)O)n3cc([C@@H](N)[C@H](C)CC)nn3)CC2)n1
Cc1ccc(N2C(=O)N3[C@@H]4c5ccccc5OC[C@@H]4[C@@H](c4ccccc4)[C@@]3(C)C2=O)cc1
O=C(CN(Cc1ccc(Br)cc1)S(=O)(=O)c1ccccc1)NCc1ccncc1
Cc1ccc(-n2ncc3c2CC(C)(C)CC3NC(=O)Cc2c(C)noc2C)cc1 (configuration not stated)
O=C(NCc1ccccc1CN1CCCC1)C1CCN(S(=O)(=O)c2ccc(Cl)cc2)CC1
COc1ccc(CNC(=O)CCn2cccc2)cc1
COc1cccc(N2CCN(CC(=O)Nc3ccnn3C3CCCC3)CC2)c1
CN=C(Nc1cccc(S(=O)(=O)N2CCOCC2)c1)c1ccccc1
COc1ccc(S(=O)(=O)N(C)C[C@H]2Oc3c(NC(=O)Nc4ccc5c(c4)OCO5)cccc3C(=O)N([C@H](C)CO)C[C@@H]2C)cc1
CN(C)S(=O)(=O)c1cccc(NC(=O)COc2ccc3ccccc3c2)c1
COc1ccc(/C=N/Nc2cc(N3CCOCC3)nc(C)n2)c(OC)c1
COc1ccc(Cl)cc1NC(=O)CN(C)C(=O)c1cc2ccccc2cc1OC
CCC1=Nc2cc(C(=O)NCCCN3CCOCC3)ccc2Sc2ccc(Br)cc21
CCN(CC)S(=O)(=O)c1ccc(N2CCOCC2)c(NC(=O)C(C)Oc2ccc(F)cc2)c1 (configuration not stated)
Cc1ccc(CNC(=O)Cn2cnc3c(NCc4ccccc4)ncnc32)o1
CN(c1ccccc1)S(=O)(=O)c1cc(C(=O)N2CCN(c3ncccn3)CC2)ccc1Cl
C=CC[C@H](CC(=O)NCCO)C(=O)N[C@@H](COC(=O)[C@@H](CC=C)Cc1ccc(F)cc1)Cc1c[nH]c2ccccc12
Cc1ccc(NC(=O)CN(C)C(=O)c2cccc(S(=O)(=O)N3CCCC3)c2)cc1
O=C(NC1CCCCCC1)C1CCN(C(=O)c2ccc(Cl)cc2)CC1
COc1ccc(NC(=O)c2cnc(NS(=O)(=O)c3ccccc3)nc2)cc1
COc1cccc(CNC(=O)COc2cc(O)c3c(c2)OC(C)(C)CC3=O)c1
CCCCC/C=C/C1=CC(=O)C[C@H](c2ccc(Cl)cc2)C1
CNS(=O)(=O)c1cccc(C(=O)OCCCC(=O)c2ccccc2)c1
Cc1ccc(S(=O)(=O)N(C)C)cc1NC(=O)CN1c2cccc3cccc(c23)S1(=O)=O
COc1cc(OC)cc(-c2c(-c3cccs3)c3cc(-c4ccc(OC)nc4)ccc3n2C)c1
COc1cc2c(cc1OC)C(c1ccc(C)o1)CC(=O)N2 (configuration not stated)
Cc1ccc(C)c(N2CCN(C(=O)CCc3nc(-c4cccc(C(F)(F)F)c4)no3)CC2)c1
CCN(CC)S(=O)(=O)c1ccc(CNC(=O)CN2C(=O)NC3(CCc4ccccc43)C2=O)cc1 (configuration not stated)
CC(C)N(Cc1nnc(-c2ccccc2Br)o1)C(=O)c1cc(Cl)nc2ccccc12
COc1ccc(-c2nc3c(s2)CCc2onc(-c4ccc(OC)cc4)c2-3)cc1
CC(C)(C)OC(=O)C[C@@H]1C/C=C\C[C@@H](CC(=O)N[C@@H](CO)Cc2ccccc2)C(=O)N2CCC[C@H]2COC1=O
COc1ccccc1CNC(=O)c1ccc(Cl)c(S(=O)(=O)N2CCCC2)c1
COc1cccc(NC(=O)COC(=O)c2ccc3ccccc3n2)c1
COc1ccc(-c2noc(CCC(=O)N3CCN(c4cccc(C)c4)CC3)n2)cc1
Cc1nn(Cc2ccccc2)c(C)c1C(=O)N1CCN(CC(=O)Nc2ccccc2Cl)CC1
O=C1NC(Cc2ccc(O)cc2)c2nc3ccc(Cl)cc3c(=O)n2-c2ccccc21 (configuration not stated)
COc1ccc(S(=O)(=O)N2CCCCCC2)cc1NC(=O)Cc1ccc(OC)c(OC)c1
COc1ccc(C(CNC(=O)c2ccc(NS(=O)(=O)c3ccc(F)c(C)c3)cc2)N(C)C)cc1 (configuration not stated)
COc1ccc(-c2cc(=O)oc3cc(OC(C)C(=O)Nc4ccc(CN5CCOCC5)cc4)ccc23)cc1 (configuration not stated)
